# Measurements taken from PubChem BioAssay (NCI).
# Compounds without any hit were thinned out: in the full panel of roughly 79,000, 15% have a hit. Unmarked numbers belong to inactive results. Calls of active or inactive are those of the source. No stated cut-off is given here; in the data, active means growth inhibition above about 70%; inactive means the rest.
# What was measured:
# [1] = NCI Yeast Anticancer Drug Screen. Data for the rad50 strain (AID 155);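 further: 0% = growth of vehicle-only cultures of the same strain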; settings: S. cerevisiae rad50 strain growth inhibition, hits give high values
# In short: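 Growth of the mutant yeast was measured after compound exposure and referenced to vehicle-treated cultures.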
# [2] = NCI Yeast Anticancer Drug Screen. Data for the mec2-1 strain (AID 157); settings: S. cerevisiae mec2-1 strain, hits give high values
# In short: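 Each compound was tested on mec2-1 yeast, a strain altered in DNA damage repair or cell cycle control. Growth inhibition is reported relative to vehicle.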
# [3] = NCI Yeast Anticancer Drug Screen. Data for the sgs1 mgt1 strain (AID 161);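 further: 0% = growth of cultures given vehicle only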; settings: S. cerevisiae sgs1 mgt1 strain, hits give high values
# In short: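 Mutant yeast exposed to compound; growth scored against vehicle-only wells.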
# [4] = NCI Yeast Anticancer Drug Screen. Data for the cln2 rad14 strain (AID 165);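 further: 0% = growth equal to vehicle treated cultures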; settings: S. cerevisiae cln2 rad14 strain, hits give high values
# In short: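 Test compounds were added to cln2 rad14 yeast cultures; inhibition of growth was then determined by comparison with vehicle treatment.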
# [5] = NCI Yeast Anticancer Drug Screen. Data for the bub3 strain (AID 167); settings: S. cerevisiae bub3 mutant strain, hits give high values
# In short: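 Whole-cell yeast assay. The mutant strain was incubated with compounds, and growth inhibition was determined by comparison with vehicle-treated cells.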
# [6] = NCI Yeast Anticancer Drug Screen. Data for the mlh1 rad18 strain (AID 175); settings: S. cerevisiae mlh1 rad18 strain growth inhibition, hits give high values
# In short: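 Inhibition values reflect reduced growth of mutant yeast versus vehicle-treated controls following compound exposure; the mutations affect DNA damage repair.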
# [7] = at 5.0 µM (retest, dose inferred, filed as 0.5)
# [8] = at 50.0 µM (retest, dose inferred, filed as 5.0)
Compound,"growth inhibition [1, 7]","growth inhibition [1, 8]",growth inhibition ([1]; at 50.0 µM),"growth inhibition [2, 7]","growth inhibition [2, 8]",growth inhibition ([2]; at 50.0 µM),"growth inhibition [3, 7]","growth inhibition [3, 8]",growth inhibition ([3]; at 50.0 µM),"growth inhibition [4, 7]","growth inhibition [4, 8]",growth inhibition ([4]; at 50.0 µM),"growth inhibition [5, 7]","growth inhibition [5, 8]",growth inhibition ([5]; at 50.0 µM),"growth inhibition [6, 7]","growth inhibition [6, 8]",growth inhibition ([6]; at 50.0 µM)
Cc1ccnc2sc3ccccc3c(=O)c12,15%,96% (active),86.8% (active),14%,93% (active),82.5% (active),4%,92% (active),80.6% (active),4%,76% (active),68.5%,6%,92% (active),83.5% (active),11%,95% (active),83.9% (active)
COc1ccc(C(c2cc3c(cc2O)OCO3)N2CCCC2)c(OC)c1 (configuration not stated),10%,96% (active),98.5% (active),0%,97% (active),98.2% (active),0%,97% (active),98.8% (active),-15%,76% (active),61.2%,5%,99% (active),97.8% (active),-3%,97% (active),96% (active)
O=C(O)CNc1ccc2c(c1)Cc1cc(Br)ccc1-2,19%,88% (active),97.2% (active),-1%,87% (active),96.2% (active),55%,98% (active),97.9% (active),-3%,59%,88.9% (active),-1%,85% (active),96.5% (active),45%,96% (active),97.7% (active)
Fc1ccc(NC(=S)SCc2ccc(Cl)c(Cl)c2)cc1,4%,92% (active),98.1% (active),3%,91% (active),99% (active),0%,97% (active),98.8% (active),-3%,92% (active),98.3% (active),3%,90% (active),98.2% (active),0%,94% (active),98.8% (active)
